The record followed here is PubChem BioAssay (NCI).

This is part of a sample that, as a whole, favours compounds with a hit. Of some 83,000 tested, about 20% had one in any assay.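 Compound tested at a single concentration for 48 hours in 96-well plates; a percent growth value below 10 was scored as active.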 Values without a mark were called inactive. The source made the active and inactive calls.

Holding throughout (assay): NCI-60 one-dose screen, 48 h (100 = growth as untreated, 0 = no growth, -100 = all killed)
Holding throughout (settings): 10 µM

Test [1] concerns NCI-H23 lung.
Test [2] has as its system NCI-H226 lung.
The subject of test [3] is NCI-H322M lung.
Test [4] relates to HOP-62 NSCLC.
Test [5] concerns NCI-H460 lung.
Test [6] concerns HOP-92 NSCLC.
In test [7] the test system is NCI-H522 lung.
Test [8] concerns A549/ATCC NSCLC.
Test [9] deals with 786-0 renal.
The subject of test [10] is COLO 205 colon.

Consider `C=C(C)[C@@H]1CC[C@]2(COP(=O)(OCC)OCC)CC[C@]3(C)[C@H](CC[C@@H]4[C@@](C)(CCCN)[C@H](C(=C)C)CC[C@]43C)[C@@H]12`, for which the growth in [1] was 23.3%; in test [2], 29%; in test [3] it was 62.1%; in test [4], 53.5%; in [5], 8.95% (active); in test [6] it was 25.2%. For the same compound, the growth in test [7] is 19.6%; in [8], 21.5%; in test [9] it was 20.4%; in [10], 29.7%.

On to `CO[C@H]1CSS[C@@H]1Cn1nc(-c2ccc(Oc3ccccc3)cc2)c2c(N)ncnc21`, for which the growth in [1] was 40.4%; in test [2], 16.6%; in test [3], 53.4%; in test [4] it was 41.3%; in test [5], 21.1%; in test [6] it was 20.5%. In addition, the growth is -13% (active) in test [7], 22.1% in [8], 45% in test [9] and 36.1% in [10].

`Cc1ccc(-c2ccc(SCC(=O)Nc3ccc(Cl)c(C(F)(F)F)c3)nn2)cc1`: the growth in [1] is 30%; in [2], 65.6%; in test [3] it was 90.1%; in test [4] it was 30%; in test [5], 13.8%; in test [6], 72.7%. In addition, the growth in test [7] was -1.27% (active); in test [8], 40.4%; in test [9], 35.1%; in test [10], -11% (active).

On to `O=C(Cn1cc(CSc2nnc3oc4ccccc4n23)nn1)Nc1cccc(Cl)c1`, for which the growth in test [1] is 60.2%; in [2], 65%; in [3], 84.1%; in test [4], 72.9%; in test [5], 91.1%; in [6], 52.1%. The growth is 47.6% in test [7], 62.9% in test [8], 93.3% in [9] and 97.8% in test [10].

On to `Cn1cc(-c2cc(N)n3nc(-c4c[nH]c5ccc(Br)cc45)cc3n2)c2cc(Br)cnc21`, for which the growth in test [1] was -81.5% (active); in [2], -55.3% (active); in [3], 11.7%; in test [4], -69.2% (active); in test [5], 2.27% (active); in test [6], -63.2% (active). The growth in [7] was -72% (active); in [8], -45.8% (active); in test [9] it was -75% (active); in test [10], -90.9% (active).

With `Clc1cccc(N/N=C/c2c[nH]c3ccccc23)n1`, the growth is 57.3% in test [1]; 50.7% in test [2]; 65.9% in test [3]; 46.9% in test [4]; 28.9% in test [5]; -10.8% (active) in test [6]. Also, the growth was 16.1% in [7], 56.4% in test [8], 13.7% in test [9] and 37.2% in [10].

Consider `O=C1CCC(N2Cc3cc(CC(=O)Nc4ccc(N5CCCCC5)cc4)ccc3C2=O)C(=O)N1` (stereo not given), for which the growth in test [1] is 93.8%; in [2] it was 16.3%; in test [3], 56.6%; in [4] it was 23.5%; in [5], 98.6%; in test [6], -5.24% (active). Also, the growth is 65.3% in test [7], 68.3% in test [8], 42.5% in test [9] and 37.5% in test [10].

In the case of `COc1cc(C2CC(c3ccccc3)=Nc3c(N)nc(N)nc3N2)ccc1Oc1nc(Nc2ccc(F)cc2)nc(N(C)C)n1` (stereo not given), the growth in test [1] was 43.9%; in test [2] it was 40.4%; in test [3] it was 71.7%; in test [4] it was 85.7%; in test [5] it was 10.6%; in [6], 16.3%. Further, the growth in test [7] was 65.6%; in test [8] it was 66.3%; in test [9], 43.4%; in [10] it was 28%.

Turning to `COc1ccc(/C(C)=N/N=C2C(=O)N(C)c3ccc(Br)cc32)cc1S(N)(=O)=O`, the growth is 64.1% in test [1]; 43.6% in test [2]; 80.8% in test [3]; 36.2% in test [4]; 74.8% in [5]; 28.1% in [6]. For the same compound, the growth in test [7] was 45.5%; in [8], 86.1%; in [9], 71.4%; in test [10], 102%.

On to `Cc1ccc(CSc2nc(Cl)c(C#N)c(-c3ccc(F)cc3)n2)cc1`, for which the growth in test [1] was 87.8%; in [2], 53.5%; in [3], 86.7%; in test [4], 96.4%; in [5] it was 86.5%; in test [6] it was 54.6%. Further, the growth in [7] was 62.5%; in test [8] it was 66.5%; in test [9], 78.7%; in test [10], 77.3%.
